# This is a sample that favours compounds with a hit; in the whole collection about 12% have one here.
# BAZ2B block – blocks human BAZ2B; Q9UIF8; AlphaScreen BAZ2B-H3K14Ac peptide displacement; Potency, µM (series often up to 114 µM), without a hit: at the highest dose activity change, negative = inhibition, usual class: inhibitors; 360,000 compounds, 4.4% hits; AID 504333; note: % is set by controls: 0 for no effect and ±100 for the full control effect; nearly all actives have a fitted effect of over 60% in size
#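 Compounds, titrated to a top concentration of 110 uM, were incubated 30 min at room temperature with preformed BAZ2B/acetyl-K14 H3 peptide complex (50 nM each). Proximity signal was measured by AlphaScreen after 20 min with beads.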
# JMJD2A Tudor – blocks the human JMJD2A Tudor domain; O75164; AlphaScreen JMJD2A-Tudor / H3K4me3 peptide binding; Potency, µM (highest dose often 114 µM), inactives show top-dose activity change, negative = inhibition, usual class: inhibitors; 390,000 compounds, 4.4% hits; AID 504339; note: % is set by controls: 0 for no effect and ±100 for the full control effect; nearly all actives have a fitted effect of over 50% in size
# HP1b binding inh – blocks HP1-beta chromodomain binding to methylated histone tails | Potency, µM (titrated, usually from 114 µM), for inactives: at the highest dose activity change, negative = inhibition, actives largely listed as inhibitors | 390,000 compounds, 0.56% hits | AlphaScreen HP1-beta / biotin-H3K9me3 peptide binding | P83916; note: nearly all actives have a fitted effect of over 70% in size
#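 HP1-beta protein (50 nM final) preincubated 30 min at room temperature with biotinylated H3(1-18)K9me3 peptide (50 nM) in PBS pH 7.4, 0.01% Tween-20, then compound added for 30 min. AlphaScreen streptavidin donor/nickel chelate acceptor beads (10 ug/mL final), 30 min dark, luminescence read.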
# G9a inh – G9a (human) methyltransferase inhibition; Q96KQ7; G9a H3K9 monomethylation, AlphaScreen, 2 h; Potency, µM (doses to about 102 µM), for the others: at the top dose activity, negative = inhibition, actives largely listed as inhibitors; 350,000 compounds, 8.8% hits; AID 504332; note: % is set by controls: 0 for no effect and ±100 for the full control effect; nearly all actives have a fitted effect of over 75% in size
#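 G9a (20 nM) preincubated 15 min RT with compounds, then 500 nM biotinylated H3K9 peptide and 20 uM SAM added; 2 h RT reaction. Monomethyl-H3K9 product detected by AlphaScreen with anti-H3K9me1 antibody, streptavidin donor and anti-rabbit IgG acceptor beads.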
# L3MBTL1 inh – L3MBTL1 (human) inhibition. Potency, µM (highest dose often 57.1 µM), without a hit: top-dose activity, negative = inhibition, usual class: inhibitors. AlphaScreen L3MBTL1–H3K9me1 peptide binding. Q9Y468. 230,000 compounds, 0.66% hits; note: % is set by controls: 0 for no effect and ±100 for the full control effect; nearly all actives have a fitted effect of over 60% in size
# Target sequence (Q9Y468 whole entry, looked up): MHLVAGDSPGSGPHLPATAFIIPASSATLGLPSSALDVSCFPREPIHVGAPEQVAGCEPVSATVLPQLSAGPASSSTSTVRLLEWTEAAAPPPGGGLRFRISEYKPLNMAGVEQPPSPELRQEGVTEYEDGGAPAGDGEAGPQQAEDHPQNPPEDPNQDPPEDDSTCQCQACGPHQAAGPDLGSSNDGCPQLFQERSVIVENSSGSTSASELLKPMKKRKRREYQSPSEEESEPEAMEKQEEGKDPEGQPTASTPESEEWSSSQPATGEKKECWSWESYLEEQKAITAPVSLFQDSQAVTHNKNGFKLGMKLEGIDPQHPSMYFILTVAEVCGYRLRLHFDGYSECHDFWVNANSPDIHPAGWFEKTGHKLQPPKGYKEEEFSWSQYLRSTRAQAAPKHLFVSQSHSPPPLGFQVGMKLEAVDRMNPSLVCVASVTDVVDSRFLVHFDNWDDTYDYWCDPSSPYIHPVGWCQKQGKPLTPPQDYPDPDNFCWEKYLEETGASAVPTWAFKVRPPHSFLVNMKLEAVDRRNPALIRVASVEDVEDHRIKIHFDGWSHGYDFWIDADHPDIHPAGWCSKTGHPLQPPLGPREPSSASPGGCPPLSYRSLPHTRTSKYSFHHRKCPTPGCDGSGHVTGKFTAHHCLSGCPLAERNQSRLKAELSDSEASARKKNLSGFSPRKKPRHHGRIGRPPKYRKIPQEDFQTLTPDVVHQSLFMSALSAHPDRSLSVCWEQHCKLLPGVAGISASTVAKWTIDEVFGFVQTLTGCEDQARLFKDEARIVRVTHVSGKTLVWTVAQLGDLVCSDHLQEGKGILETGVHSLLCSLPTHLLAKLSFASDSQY
#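 AlphaScreen proximity signal between nickel-chelate acceptor and streptavidin donor beads (final 10 ug/mL) reports binding of 50 nM L3MBTL1 to 75 nM biotin-H3 K9me1 peptide; complex incubated with compounds 30 min at room temperature; cefsulodin titration as control.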
# Sfp PPTase inh – Sfp phosphopantetheinyl transferase inhibition | Potency, µM, for the others: largest response in the series, negative = inhibition, hits mostly inhibitors | Q9F4F7 | Biochemical Sfp PPTase activity, qHTS | 310,000 compounds, 3.5% hits | AID 1490;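 note: the enzyme is Sfp with the accession as filed and its product quenches rhodamine fluorescence; 0% = enzyme reaction without inhibitor and -100% = no enzyme wells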
#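 After 15 min at room temperature with compound, 15 nM Sfp received 5 uM rhodamine-CoA plus 12.5 uM BHQ-2-ybbR (50 mM Hepes pH 7.6, 10 mM MgCl2). Rate came from the fluorescence difference over 30 min, ex 525/em 598 nm.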
# Numbers without * were called inactive; u = inconclusive; x = no result given; ! = repeats disagree; [ ] = dose if it differs, or a comment. Calls come from the whole dose curve; as a rule, active = well fitted curve in the direction sought with a large enough effect; inconclusive = small, poorly fitted or top-dose-only effect, or another doubt; inactive = no such curve, though single readings can be large; an effect the other way counts as inactive or inconclusive. Potency is the fitted concentration of half-maximal effect.
SMILES,BAZ2B block,JMJD2A Tudor,HP1b binding inh,G9a inh,L3MBTL1 inh,Sfp PPTase inh
COc1cc(/C=C/c2cccc[n+]2C)ccc1OCC(=O)Nc1cccc(Cl)c1,u,-6%,-10%,50µM*,x,-17%
CCOc1ccc(NC(=S)NNC(=O)c2ccc(Br)cc2)cc1,-38%,u,0%,35µM*,-2%,18%
O=C(COC(=O)c1cc([N+](=O)[O-])ccc1N1CCOCC1)Nc1c(Cl)cccc1C(F)(F)F,-8%,-6%,20%,71%,x,0%
Cc1nn(Cc2ccc(C(=O)NN)cc2)c(C)c1Cl,-5%,-14%,32%,2%,5%,14%
COc1cc(C)c(NC(=S)NCCCN2CCOCC2)cc1OC,-19%,-3%[57.1 µM],26%,35µM*,x,-25%
O=C(Cc1ccc(Cl)cc1)NCC(c1cccs1)S(=O)(=O)c1ccc(F)cc1 (centres undefined),-3%,-15%,35%,5%[59 µM],x,x
CCN(CC)c1cc(C)c2cc(NC(=O)c3ccccc3Cl)ccc2n1,-4%,-16%,21%,-28%[59 µM],x,x
Cc1ccc(CNC(=O)c2nc(SCc3cccc(C)c3)ncc2Cl)cc1,3%,-1%,35%,3%[59 µM],x,x
CCN(CC)C(=O)CC(c1ccc(N(C)C)cc1)c1c(OC)cc(OC)c2ccc(=O)oc12 (centres undefined),u,45µM*,-18%,u,x,9%
COc1cc(N=Nc2cccc(S(N)(=O)=O)c2)c2ccccc2c1N,13µM*,13µM*,28µM*,13µM*,-26%,u
C=C1CCN(C(CC(C)C)C(=O)NCCCc2ccccc2)S(=O)(=O)c2ccccc21 (centres undefined),x,-3%,51%,x,x,5%
COc1ccc(NC(=O)CN(C)C(=O)CCCc2c[nH]c3ccccc23)cc1,u,u,-5%,45µM*,-5%,x
O=C1NN(c2ccc(F)c(Cl)c2)C(=O)/C1=C\c1cccc(OC(=O)c2cccs2)c1,u,79µM*,u,20µM*,x,-6%
Cc1cc(=O)[nH]c(SCC(=O)c2ccccc2)c1C#N,-6%,-14%,49%,u,-2%,20µM*
COc1ccc(C)cc1NCc1nnc2n1CCCCC2,-10%,-15%,17%[57 µM],u,x,x
COc1ccc(-c2nc3scc(CCNS(=O)(=O)c4ccccc4F)n3n2)cc1,-11%,-17%,10%,11%[59 µM],x,x
CC1CCCN(C(=O)C2CCN(CCCc3ccccc3)CC2)C1 (centres undefined),u,3.5µM*,u,16µM*,36%,u
COc1ccc(NC2CCCN(C(=O)c3cn(C)c4ccccc34)C2)cc1 (centres undefined),u,-26%,-11%,18µM*,x,11%
CC1=C(/C=C/C(C)=C/C=C/C(C)=C/C(=O)O)C(C)(C)CCC1,u,-20%,25%,50µM*!,3%,u
COc1ccccc1-c1nc(SCC(=O)c2ccc(Cl)cc2)n[nH]1,-9%,-15%,15%,0%[59 µM],x,x
COCCn1ccc2c(OCC(=O)NCc3ccc(F)cc3)cccc2c1=O,3%,-13%,18%,0%[59 µM],x,x
COc1ccc2[nH]cc(CCNc3ncncc3-c3ccc4c(c3)OCO4)c2c1,x,x,x,6%[0.501 µM],x,u
CCc1ccc2c(CN(CC)Cc3nc4ccccc4c(=O)[nH]3)cc(=O)oc2c1,11%,-14%[11.4 µM],-17%,3.5µM*,10%[11.4 µM],-21%
COc1ccccc1C(=O)NC(=S)Nc1ccc(Cc2ccncc2)cc1,u,-27%,14%,32µM*,x,u
CN(CCOc1ccccc1)CC(=O)Nc1ccc(Cl)c(S(=O)(=O)N(C)C)c1,x,2.8µM*,-7%,8.9µM*,-2%,56µM*
SMILES,BAZ2B block,JMJD2A Tudor,HP1b binding inh,G9a inh,L3MBTL1 inh,Sfp PPTase inh
CNC(=O)Nc1cccc(-c2ccnc(C)n2)c1,-2%,19%,24%,x,9%,2%
Cc1ccc(N2CCN(C(=S)c3ccc(-c4cccc([N+](=O)[O-])c4)o3)CC2)cc1,u,u,u,8.9µM*,-21%,14µM*
CCCCOc1ccc(Cc2cnc(N)nc2N)cc1,-7%,-28%,29%,x,x,-7%
COc1cc2oc(=O)c(CC(=O)NCCc3ccccc3F)c(C)c2cc1OC,-13%,-19%,2%,4%[59 µM],x,x
CCCNC(=O)c1ccc2c(c1)nc1n2CCCCC1,5%,-12%,19%[57 µM],44%[59 µM],x,x
CCC1CCCCN1CCCNC(=O)c1c(C)oc2ncn(CC(C)C)c(=O)c12 (centres undefined),7%[57.1 µM],-16%,15%,-4%[59 µM],x,x
Cc1ccccc1NC(C)C(=O)N/N=C/c1ccccc1OCc1cccc(Br)c1 (centres undefined),-8%,-31%,4%,-45%[59 µM],-8%,15%
Oc1ccccc1CN1CCC(C(O)(c2ccccc2)c2ccccc2)CC1,-38%,u,u,8.9µM*,-1%,-17%
Cc1ccc(C2CC2c2n[nH]c(=S)n2-c2ccc(Cl)cc2)cc1 (centres undefined),-35%,-14%,-5%,22µM*,x,20%

# From PubChem BioAssay
